Consider 62 compounds from PubChem BioAssay AID868 (SRMLSC, 2007).

Out of some 190,000 compounds screened, about 3,500 (1.8%) were called active. The list comes from a sample in which actives are over-represented; it also holds similar structures and randomly drawn compounds. A number with no mark means an inactive call.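 Rule for the calls: active = inhibition above a set limit, 3 SD over mean compound inhibition (cut at about 8.4% in these data); inactive = the rest.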

A short description of this experiment: RAM signaling blockers in budding yeast – dse1pr::URA3 reporter, 5-FOA selection, primary screen (AID 868).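 Note: 0% = DMSO-only wells with no growth and 100% = 10 µM 1-NA-PP1 full growth; inhibition rescues growth on 5-FOA so higher OD means more RAM inhibition.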 The settings on record: S. cerevisiae dse1pr::URA3 reporter, 5-FOA growth OD615, 2 d; at 50 µM; stronger effect = higher value; analog-sensitive cbk1-as2 kinase mutant strain.
By inhibition is commonly meant the relative decrease from the control value, in per cent. Turning to `Nc1nc(-c2sc3nc4c(cc3c2N)CCCC4)nc(N2CCOCC2)n1`, the inhibition was 5.88%.

As for `COc1ccc(/C=C2\SC(=N)N(c3ccc(F)cc3)C2=O)cc1`, the inhibition was 2.04%.

Regarding `C/C(=N\NC(=O)c1cccnc1)c1ccc(-n2ccnc2)cc1`, the inhibition was 2.36%.

For the compound `C=C(C)c1cccc(C(C)(C)NC(=O)NCCN(CC)CC)c1`, the inhibition is 1.45%.

Take `COc1ccc2c(c1)CCc1c(C(=O)N3CCc4ccccc4C3)noc1-2`: the inhibition is 12.2% (active).

Turning to `Cc1cnc(NC(=O)CSc2nnc(-c3ccc(Cl)cc3Cl)n2N)s1`, the inhibition was 2.06%.

Consider `O=C(OCN1C(=O)c2ccccc2C1=O)/C(=C\c1ccco1)NC(=O)c1ccccc1`, for which the inhibition was 1.22%.

With `CC(=O)c1cccc(-n2nnnc2SCC(=O)NNC(=O)C2CCCCC2)c1`, the inhibition was 3.03%.

On to `COc1ccc(/C(C)=N/Nc2cc(C(F)(F)F)ccc2Cl)c(OC)c1`, for which the inhibition is 13.5% (active).

Turning to `N#C/C(=C\C1=C(N2CCOCC2)C(=C\c2ccccc2)/CC1)C(=O)Nc1ccccc1F`, the inhibition was 11.8% (active).

In the case of `Cc1[nH][nH]c(=O)c1N=Nc1ccccc1`, the inhibition was 2.99%.

Turning to `COc1ccc(C2OCC3(CO2)SC(=O)NC3=O)cc1OC` (configuration not stated), the inhibition was 0.64%.

For `CCc1ccccc1NC(=S)N(CCN1CCCCCC1)Cc1ccco1`, the inhibition is -0.63%.

Turning to `CCCCNC(=O)CSc1nc2ccc(NC(=O)CSc3nnc(COc4ccccc4C)n3C)cc2s1`, the inhibition was 6.51%.

Regarding `COc1cccc(CNn2cn[nH]c2=S)c1OCc1ccccc1`, the inhibition was 1.01%.

On to `c1ccc(-c2csc(N3CCc4ccccc4C3)n2)cc1`, for which the inhibition was 12% (active).

In the case of `O=C(Nc1ccccc1C(=O)N1CCCCCC1)c1ccccc1Cl`, the inhibition was -0.13%.

As for `CCCC(NS(=O)(=O)c1ccc(OC)cc1)C(=O)O` (configuration not stated), the inhibition was 0%.

On to `CC(=O)Oc1c(C(=O)c2nnc(C)o2)c(=O)n(Cc2ccccc2)c2ccccc12`, for which the inhibition is 1.56%.

Regarding `COc1ccc(C(=O)/C=C/Nc2ccccn2)cc1`, the inhibition is 2.71%.

Turning to `O=C(NC(=S)Nc1cccc(-c2ccc(CO)o2)c1)c1cccs1`, the inhibition was 9.61% (active).

In the case of `O=C(c1ccc(F)cc1)c1cn(Cc2ccc(F)cc2)c2cc3c(cc2c1=O)OCCO3`, the inhibition was 9.62% (active).

Regarding `Cc1ccccc1C(=O)Nc1ccc(N2CCCCCC2)cc1`, the inhibition was 1.43%.

Turning to `Cc1ccc(C(C)NC(=O)Cn2nc(C)c([N+](=O)[O-])c2C)cc1` (configuration not stated), the inhibition is 0.13%.

For the compound `O=C(NCCCN1CCOCC1)c1ccccc1NS(=O)(=O)c1ccc(Br)cc1`, the inhibition is 1.86%.

Turning to `Cc1nc2c(C(=O)NCc3cccs3)cnn2c(C)c1Cc1ccc(F)cc1`, the inhibition is 1.27%.

`CCCC(=O)n1nc(NCc2ccc(OC)cc2)nc1NCc1ccc(OC)cc1`: the inhibition is 6.99%.

Consider `CC1Cc2ccccc2N1C(=O)c1cc2sccc2n1Cc1ccccc1` (configuration not stated), for which the inhibition is 2.9%.

Turning to `CCSc1nc(-c2ccc(OC)cc2)cc(-c2ccc(OC)cc2)c1C#N`, the inhibition is 6.16%.

For `COc1ccc(-c2nnc(SC(=O)N3c4ccccc4Sc4ccccc43)o2)cc1`, the inhibition is 8.49% (active).

For the compound `O=C(COc1ccccc1)Nc1ccc(N2CCN(C(=O)c3cccs3)CC2)cc1`, the inhibition is 6.82%.

For the compound `Cc1ccc(N=Cc2c(O)n(-c3nccs3)c(=O)c3ccccc23)c(C)c1`, the inhibition was 8.99% (active).

Turning to `NS(=O)(=O)c1ccc(CCNC(=O)c2ccc([N+](=O)[O-])cc2[N+](=O)[O-])cc1`, the inhibition is 0%.

Take `CC(C)CCN1C(=O)c2ccc(C(=O)Nc3cccc(S(N)(=O)=O)c3)cc2C1=O`: the inhibition is 9.03% (active).

As for `CCOC(=O)CSC1=C(C#N)C(c2sccc2C)CC(=O)N1` (configuration not stated), the inhibition is 0%.

Take `O=C(C(=O)N1CCc2ccccc2C1)N1CCc2ccccc2C1`: the inhibition is -0.82%.

Regarding `Cc1ccc(OCCCn2c(=O)oc3ccccc32)cc1`, the inhibition was 0.62%.

Take `O=C(CSc1nncs1)NC1CCCc2ccccc21` (configuration not stated): the inhibition was 0.4%.

Take `CCCC(=O)OCC(=O)Nc1cc(Cl)ccc1[N+](=O)[O-]`: the inhibition is 0.82%.

For the compound `COc1ccc(CCN=C2SCC(=O)N2Cc2ccccc2)cc1OC`, the inhibition is 0.24%.

With `Cc1ccc2[nH]c(C)c(CCNC(=O)NC3CCCCC3)c2c1`, the inhibition was 1.04%.

On to `COc1ccc(-c2nnc(SC(C)C#N)o2)cc1` (configuration not stated), for which the inhibition was -0.45%.

For `C=CCO/N=C(\C)c1c(O)c(C)c(-c2ccccc2)n(-c2ccccc2)c1=O`, the inhibition is 14.2% (active).

For `Cc1ccccc1CN1C[C@@H]2C[C@@H](c3ccc4nsnc4c3)N3CCC[C@@]23C1=O`, the inhibition was 1.56%.

Consider `CCOC(=O)c1cnc(-n2nc(C)cc2C)nc1NNc1cc(C)nc(-c2ccccc2)n1`, for which the inhibition was 9.84% (active).

Turning to `COc1cc(N/C=C2\CC(=O)NC(C)=C2C#N)cc(OC)c1OC`, the inhibition was 2.13%.

Regarding `CN(C)c1ccc(C2Nc3ccccc3C(=O)N2NS(=O)(=O)c2ccccc2)cc1` (configuration not stated), the inhibition is 1.39%.

As to `O=C(NC1CC1)c1ccc(-c2ccccc2)cc1`, the inhibition was 1.25%.

Regarding `CCC1CCCCN1C(=O)CSc1nc(C)cc(C)n1` (configuration not stated), the inhibition is -1.36%.

As for `COc1ccc(-c2nc3cc([N+](=O)[O-])ccc3o2)cc1OC`, the inhibition is 1.49%.

Take `CCS(=O)(=O)Nc1ccc(C2=NN(C(C)=O)C(c3cccs3)C2)cc1` (configuration not stated): the inhibition was -0.12%.

For `Cc1ccc(NC(=O)c2csc3c2CCCC3)cc1`, the inhibition was 0.75%.

Regarding `COc1ccc(F)c(-c2nc(CN3CCC(c4ccccc4)CC3)c(C)o2)c1`, the inhibition is 1.5%.

As for `Cc1cc(C)n(-c2ccc3nncn3n2)n1`, the inhibition was 1.87%.

In the case of `Cc1ccc(-c2nn(-c3ccccc3)cc2/C=C/C(=O)Nc2cccc(S(N)(=O)=O)c2)cc1`, the inhibition is 4.87%.

As for `COc1ccc(C)cc1NC(=O)Nc1ccccc1SC`, the inhibition was 3.85%.

Take `Cc1cc(NC(=O)COC(=O)COc2ccc(Cl)cc2C)c([N+](=O)[O-])cc1C`: the inhibition was 10.1% (active).

As to `Cc1cccc(CN2CCN(Cc3cnn(-c4ccccc4F)c3)CC2CCO)n1` (configuration not stated), the inhibition was -0.13%.

As to `COc1ccc(C2CC(c3cccs3)=NN2c2nc(C)c(C(C)=O)s2)cc1OC` (configuration not stated), the inhibition is 9.6% (active).

As for `COc1ccc(CCNC(=O)CCn2c(=O)c3ccccc3n(CC(=O)NCC3CCCO3)c2=O)cc1OC` (configuration not stated), the inhibition is 4.36%.

As for `Cc1ccc(C2CC(c3cccc(NS(C)(=O)=O)c3)=NN2S(C)(=O)=O)cc1` (configuration not stated), the inhibition was 0.38%.

For the compound `CN(C)/C=C/C(=O)c1cnc2sccn2c1=O`, the inhibition is 3.34%.
